Source: PubChem (National Center for Advancing Translational Sciences (NCATS))
Shown are actives, neighbours in structure and some others; about 2.5% of the full set was active somewhere.
CCT chaperon mod: modulators of cytosolic chaperonin (CCT/TRiC) activity | actives 0.3% (n = 360,000) | purified chaperonin ATPase assay, HTRF ADP detection, 30 min | activity change, % (no concentration beside the values), hits read low | AID 651819; in the data active = activity change below about -30%; note: % is set by controls: 0 for no effect and ±100 for the full control effect
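We incubate TRiC, 40 or 20 nM final, with library compounds at 76 uM and 10 uM ATP for 30 min at 37 °C. ADP formed is detected with Transcreener HTRF reagents after 30 min at room temperature.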
TDP-43 yeast inh: rescues yeast growth from TDP-43 toxicity; TDP-43 expressing yeast growth rescue, BacTiter-Glo, 24 h; Potency, µM (doses to about 46.1 µM), without a hit: at the top dose growth rescue (activation), usual class: activators; actives 1.8% (n = 410,000); AID 652104; note: potency is the fitted concentration of half-maximal effect; % of control where 0% means no effect; nearly all actives have a fitted effect of over 50% in size
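Yeast expressing TDP-43 (pregrown in raffinose, seeded at OD600=0.02 in galactose medium) exposed to compounds 24 hr at 30 deg C. Growth read by BacTiter-Glo luminescence; rescue of toxicity appears as increased signal.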
pAkt inh: blocks phosphorylation of Akt. Neuro2A IGF-stimulated pAkt S473 HTRF, 20 min; hits give low values. activity change, % for hits at 50 µM. actives 0.32% (n = 360,000); in the data active = activity change below about -80%; inconclusive = mostly about -51% to -80%; note: % is set by controls: 0 for no effect and ±100 for the full control effect
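Single-point screen (50 µM final compound) in Neuro2A cells stimulated 20 min with 6 nM IGF at 37 deg C. After lysis, Ser473-phosphorylated Akt read by HTRF (ex 330 nm, em 615/665 nm) as the 665/615 ratio.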
Anesthetic bind: binds horse apoferritin like a general anesthetic. apoferritin/1-aminoanthracene competitive binding, fluorescence. P02791. actives 0.074% (n = 350,000). AID 485281. Potency, µM (doses to about 77.5 µM), for the others: at the top dose activity change, negative = displacement, most hits filed as inhibitors; note: potency is the fitted concentration of half-maximal effect; % is set by controls: 0 for no effect and ±100 for the full control effect; nearly all actives have a fitted effect of over 20% in size
Target sequence (P02791 2-175 limits assumed): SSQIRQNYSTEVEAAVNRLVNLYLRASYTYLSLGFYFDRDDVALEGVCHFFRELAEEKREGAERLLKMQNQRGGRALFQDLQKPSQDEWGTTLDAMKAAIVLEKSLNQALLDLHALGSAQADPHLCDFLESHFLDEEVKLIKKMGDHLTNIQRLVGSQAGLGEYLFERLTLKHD
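Horse-spleen apoferritin (10 uM) in 50% saturated 1-aminoanthracene in PBS was incubated 10 min at room temperature with compound. Fluorescence (ex 380, em 535 nm) was normalized to free and bound 1-AMA, with concentration-response fitted by a four-parameter Hill equation.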
Mito fusion yeast: blocks mitochondrial division or promotes mitochondrial fusion; actives 0.23% (n = 320,000); Potency, µM (highest dose often 46.1 µM), for the others: at the top dose growth rescue (activation), most hits filed as activators; S. cerevisiae fusion-defective mutant growth rescue, CellTiterGlo 48 h; note: potency is the fitted concentration of half-maximal effect; % of control where 0% means no effect; nearly all actives have a fitted effect of over 45% in size
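Yeast fusion mutant, YPEG (non-fermentable carbon), compound, 48 h at 37C non-permissive; CellTiterGlo added, 10 min RT, luminescence read. Rescued growth = division inhibition.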
aSyn rescue: alpha-synuclein toxicity inhibition in yeast; Potency, µM (top dose mostly 46.1 µM), without a hit: top-dose growth rescue (activation), hits mostly activators; actives 0.14% (n = 370,000); Yeast expressing alpha-synuclein, growth rescue, BacTiter-Glo, 24 h; note: potency is the fitted concentration of half-maximal effect; % of control where 0% means no effect; nearly all actives have a fitted effect of over 65% in size
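Readout is rescue of growth in alpha-synuclein-expressing yeast, so inhibitors of toxicity appear as activators. Growth after 24 hr at 30 deg C in galactose medium is quantified by luminescence.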
Starred values were filed as active, the others as inactive; i = inactive; ? = inconclusive; · = no result shown; [ ] = dose if it differs, or a comment. Unless noted, calls come from the whole dose curve; as a rule, active = well fitted curve in the direction sought with a large enough effect; inconclusive = small, poorly fitted or top-dose-only effect, or another doubt; inactive = no such curve, though single readings can be large; an effect the other way counts as inactive or inconclusive.

SMILES | CCT chaperon mod | TDP-43 yeast inh | pAkt inh | Anesthetic bind | Mito fusion yeast | aSyn rescue
O=C1Nc2ccccc2N(O)N1c1cc(-c2ccccc2Cl)no1 | -0.9 | 2.4% | -109.9%* | -2.9% | -2.1% | 2.4%
CC(C)C(=O)NC(=S)/C=C1/N(C)c2ccccc2C1(C)C | -1.9 | 35.5µM* | i | -8.6% | -5.4% | -2.0%
COc1ccc(OCCCCn2c(C3CC(=O)N(c4cccc(Cl)c4)C3)nc3ccccc32)cc1 (stereo not drawn) | · | 3.7% | · | 135.7% | · | ·
O=C(CSc1nccn1Cc1ccccc1)NCc1ccc(F)cc1 | · | 3.8% | · | 1.4% | · | 7.7%
O=C(CN1CCCCC1)N1CCCc2c1c(=O)oc1ccc(OCc3ccccc3)cc21 | -1.9 | -27.6% | -119.3%* | -11.3% | 7.2% | -1.7%
CC(Oc1cccnc1[N+](=O)[O-])C(=O)Nc1cccc(Cl)c1 (stereo not drawn) | -1.2 | 15.8µM* | i | · | 11.5% | -1.1%
Cn1cc([N+](=O)[O-])c(C(=O)Nc2ccc(C3CCCCC3)cc2)n1 | -1.3 | 13.5% | i | 7.94µM* | ? | -15.5%
COc1ccc(C2NC(c3ccc4c(c3)OCO4)=CC(c3ccccc3O)N2)cc1OC (stereo not drawn) | · | · | · | · | · | -7.5%
Cc1cc(=O)[nH]c2nnc(SCC(N)=O)n12 | · | 0.0% | · | 6.7% | · | ·
O=C(Cl)CCCCCCCC(=O)Cl | · | · | · | -4.6% | · | ·
COc1cc2c(cc1OC)C(=O)OC2 | · | · | · | 3.9% | · | ·
O=C(c1ccco1)N1CCCC(N2CCN(c3ccccc3F)CC2)C1 (stereo not drawn) | -5.0 | -16.0% | i | -4.6% | 1.9% | -5.1%
COC(=O)c1ccc(CSc2nc3ccccc3s2)o1 | -0.3 | 29.1% | i | -13.6% | 9.5% | -2.5%
Cc1cccc(OCC(=O)NCC2(N3CCN(C)CC3)CCCCC2)c1C | · | -1.5% | · | -1.6% | · | ·
Cc1ccc(OCC(=O)NNC(=S)NC(=O)C2CCCCC2)c(C)c1 | -2.6 | 12.6µM* | i | -20.0% | 7.1% | ?
CCOC(=O)c1c(C)[nH]c(C)c1S(=O)(=O)N1CCCC(C(=O)Nc2cccc(CC)c2)C1 (stereo not drawn) | · | 0.0% | · | ? | · | ·
Cc1ccc2onc(CNC(=O)N3CCN(c4cccc(C)c4C)CC3)c2c1 | · | 20µM* | · | 1.4% | · | ·
O=C(COC(=O)c1cc([N+](=O)[O-])ccc1N1CCOCC1)c1ccccc1 | 0.9 | 20µM* | i | · | 3.4% | 5.2%
CCc1ccc(OC(C)C(=O)N2CCC(c3nc4ccccc4s3)CC2)cc1 (stereo not drawn) | · | 15.8µM* | · | 8.5% | · | ·
COc1ccc(CCn2c(C)cc(C(=O)CCl)c2C)cc1OC | -0.2 | 15.8µM* | i | -15.5% | -37.0% | -7.5%
Cc1cccc(Nc2nnc(SCC3CCCCO3)s2)c1C (stereo not drawn) | -1.0 | -22.7% | i | ? | 0.7% | 16.2%
Cn1nc(C(=O)NCC2COc3ccccc3O2)c2ccccc2c1=O (stereo not drawn) | -4.6 | 20µM* | i | · | -6.2% | 9.3%
COc1ccc(Cc2c(-c3ccccc3)nc3c4ccccc4ccn23)c(C)c1 | 2.0 | 11.2µM* | i | · | · | 16.6%
Nc1nc(C2CCOCC2)cs1 | 1.5 | 9.1% | i | 5.0% | -1.7% | -8.8%
COc1ccccc1C(=O)OCc1cc(=O)n2c(C)csc2n1 | · | 35.5µM* | · | 1.2% | · | ·
SMILES | CCT chaperon mod | TDP-43 yeast inh | pAkt inh | Anesthetic bind | Mito fusion yeast | aSyn rescue
COc1ccccc1-c1cc(C(F)(F)F)nc(S(=O)(=O)CCCC(=O)Nc2ccccc2F)n1 | · | -6.8% | · | -9.9% | · | ·
S=C(Cc1ccccc1)Nc1ccccc1 | -3.4 | 8.91µM* | i | · | · | 1.5%
O=C(CN(CC1CCCO1)C(=O)CNS(=O)(=O)c1ccc(Cl)cc1)NCc1ccco1 (stereo not drawn) | -46.3* | -0.4% | i | 5.9% | -7.1% | -2.6%
CC(=O)Cn1c(N2CCC(Cc3ccccc3)CC2)nc2c1c(=O)[nH]c(=O)n2C | 0.3 | -1.6% | i | 0.0% | 2.2% | -11.6%
COc1ccc(CC(=O)N2CCN=C2SCc2ccc([N+](=O)[O-])cc2)cc1 | 0.5 | 7.94µM* | i | ? | -9.1% | -8.7%
N/C(=N\OC(=O)Cc1ccccc1)c1ccc([N+](=O)[O-])cc1 | -1.3 | ? | i | 5.3% | 8.4% | 0.3%
Cc1ccc(-c2c(C3C4C=CCC(C)C4C(=O)N3Cc3ccccc3)ccc3ccccc23)cc1 (stereo not drawn) | · | · | · | 32.9% | · | ·
Cc1cccc(Nc2ncnc3c2cnn3C)c1 | -1.7 | ? | i | -20.1% | 2.9% | -8.9%
O=C(Nc1ccc(Br)cc1)C1CCCN1S(=O)(=O)c1ccc(F)cc1 (stereo not drawn) | · | 22.4µM* | · | -12.5% | · | ·
COc1ccc(C)cc1S(=O)(=O)Nc1ccc(F)c(Cl)c1 | -5.1 | 17.8µM* | i | -2.3% | ? | 3.9%
Nc1nc(CSc2nc3ccccc3s2)nc(Nc2ccccc2)n1 | · | · | · | 3.0% | 13.6% | ·
COC(=O)c1c(NC(=O)c2cccs2)sc2c1CCC(C)C2 (stereo not drawn) | 0.7 | -8.0% | -101.4%* | -6.9% | 7.5% | 5.6%
Cc1ccc(N2C(=O)CS(=O)(=O)C23C(=O)N(Cc2ccccc2F)c2ccccc23)cc1Cl (stereo not drawn) | · | 48.9% | · | 0.4% | · | ·
COc1ccc(-c2sc(N)nc2-c2ccccc2)cc1 | · | · | · | · | · | -9.3%
CCOc1ccc(NC(=O)Cn2c(=O)n(Cc3ccco3)c(=O)c3ccc(C(=O)NC4CCCC4)cc32)cc1 | · | 12.5% | · | -5.0% | · | -0.7%
COc1ccc(C2/C(=C(\O)c3cc(C)ccc3C)C(=O)C(=O)N2CCN(C)C)cc1OC (stereo not drawn) | -80.0* | -16.8% | i | -10.7% | -2.5% | -8.4%
Cc1c(Cl)cccc1NCC(=O)Nc1ccc(Cl)cc1F | 0.1 | ? | i | -22.0% | 29.2% | 1.3%
O=C(COC(=O)c1ccccn1)NC12CC3CC(CC(C3)C1)C2 | 0.4 | 14.7% | i | 7.94µM* | -0.1% | -7.2%
CC(=O)c1c(O)cccc1O | · | · | · | 3.1% | · | ·
O=C1Nc2ccccc2N(O)N1c1cc(-c2cccc(Cl)c2)no1 | 0.3 | 22.7% | i | -17.1% | 1.5% | -5.5%
